Measured values taken from PubChem BioAssay (NCI).
This is part of a sample that, as a whole, favours compounds with a hit. Of some 79,000 tested, about 15% had one in any assay. Values without a mark were called inactive. The source made the active and inactive calls. Rule as the data show it: active = growth inhibition above about 70%; inactive = the rest.

Tests used:
[1] = NCI Yeast Anticancer Drug Screen. Data for the rad50 strain (AID 155);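 also: 0% = growth of vehicle-only cultures of the same strain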; settings: S. cerevisiae rad50 strain growth inhibition; at 50.0 µM; stronger effect = higher value
In short: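 Vehicle-treated cultures provide the reference for the growth inhibition reported for compound-exposed, repair-deficient yeast.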

[2] = NCI Yeast Anticancer Drug Screen. Data for the mec2-1 strain (AID 157); settings: S. cerevisiae mec2-1 strain, at 50.0 µM, stronger effect = higher value
In short: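 Strain: mec2-1 (DNA repair/cell cycle alteration). Compound exposure, then growth measured; inhibition expressed relative to vehicle.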

[3] = NCI Yeast Anticancer Drug Screen. Data for the sgs1 mgt1 strain (AID 161);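 also: 0% = growth of cultures given vehicle only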; settings: S. cerevisiae sgs1 mgt1 strain, at 50.0 µM, stronger effect = higher value
In short: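 Test agents were incubated with a DNA-repair-mutant yeast strain. Growth was then read and compared against vehicle-treated controls.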

[4] = NCI Yeast Anticancer Drug Screen. Data for the cln2 rad14 strain (AID 165);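 also: 0% = growth equal to vehicle treated cultures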; settings: S. cerevisiae cln2 rad14 strain, at 50.0 µM, stronger effect = higher value
In short: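 Compounds are applied to the cln2 rad14 yeast strain, and growth is then compared with that of vehicle-treated cultures to give inhibition.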

[5] = NCI Yeast Anticancer Drug Screen. Data for the bub3 strain (AID 167); settings: S. cerevisiae bub3 mutant strain, at 50.0 µM, stronger effect = higher value
In short: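 Mutant yeast screening strain plus compound; vehicle-treated cultures serve as the 0% inhibition reference.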

[6] = NCI Yeast Anticancer Drug Screen. Data for the mlh1 rad18 strain (AID 175); settings: S. cerevisiae mlh1 rad18 strain growth inhibition; at 50.0 µM; stronger effect = higher value
In short: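 Read-out is yeast growth inhibition, calculated against vehicle-only controls. The compound was applied to a strain engineered with DNA damage repair alterations.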

Compound | growth inhibition [1] | growth inhibition [2] | growth inhibition [3] | growth inhibition [4] | growth inhibition [5] | growth inhibition [6]
COc1cc([N+](=O)[O-])c(OC)cc1Nc1ccccc1C(=O)O | 13.1% | -12.8% | 22.1% | 18.2% | 29.4% | 16%
OCCn1c2ccccc2c2ccccc21 | 20.2% | -2.65% | 18.6% | -17.2% | 14% | -0.7%
O=C1/C(=C/c2ccc([N+](=O)[O-])cc2)CCCc2ccccc21 | 11.1% | 6.8% | 22.9% | -22.3% | -0.95% | 21.9%
CC(=O)OC(C(=O)Nc1ncccn1)c1ccccc1 (stereo unspecified) | -4.7% | -2.8% | -5.65% | 11.4% | 4.5% | -10.9%
CCCCOC(=O)CCCCCCC/C=C/C1C=CC(CCCC)C(C#N)C1C#N (stereo unspecified) | 1% | -5.95% | -25.1% | -6.05% | -4.3% | -13.3%
CC1OC(OC2CCc3c(O)c4c(c(O)c3C2)C(=O)c2ccccc2C4=O)CC(N)C1O (stereo unspecified) | 5.25% | 8.9% | 5.85% | 14.8% | -1.85% | -2.15%
CC(C)COC1CN=NN1/C=C1\CCOC1=O (stereo unspecified) | -4.2% | 10.4% | 14.3% | -6.65% | 24.2% | -3%
Cc1ccc(NC(=O)Nc2cccc(Cl)c2)cc1C | -0.1% | 5.05% | -4.95% | -17.2% | 5.1% | -16.6%
CCOC(=O)CNC(=O)CNC(=O)CNC(=O)CN | 0.1% | 2.5% | 15.8% | -20.4% | -3.85% | -16.6%
O=C(CCl)OCCN(CCOC(=O)CCl)Cc1coc2ccccc2c1=O | -4.35% | -16.2% | -4.85% | -23.4% | -1.1% | -5.65%
CCCCCC(O)(CCCC)CCCC | -0.45% | -5.6% | -14.3% | -12.6% | -0.55% | -1.15%
CC(C)(CCCOc1ccccc1)NC(=O)c1ccccc1 | 17.2% | -1.15% | -3.5% | 15.5% | 15.3% | 6.15%
O=c1oc2ccccc2c(O)c1C(c1cc(OCc2ccccc2)cc(OCc2ccccc2)c1)c1c(O)c2ccccc2oc1=O | -12.1% | -2.85% | -2.1% | -19.4% | -11.7% | -16.6%
CCCCCCCC[N+](C)([O-])CCCCCC[N+](C)([O-])CCCCCCCC (stereo unspecified) | 63.6% | 25.2% | 69.8% | 66.8% | 5.85% | 76.2% (active)
COc1cc2c(cc1OCc1ccccc1)NC(=O)C2 | 0.5% | 20.2% | 12.8% | -7.85% | -18.9% | -7%
CCOC(=O)C1C(c2cc(OC)c(OC)c(OC)c2)c2cc3c(cc2OC1(C)OC)OCO3 (stereo unspecified) | 5.55% | 5.4% | -0.15% | -1.3% | -5.25% | 19.1%
CC(=O)NNc1nc(C)c(C(=O)NNC(=O)C(=O)Nc2ccc([N+](=O)[O-])cc2[N+](=O)[O-])s1 | 6.45% | -5.65% | -30.9% | 32.9% | 24.1% | 14.8%
O=C(O)[C@@H]1OCCOCCO[C@@H](C(=O)O)[C@H](C(=O)O)OCCOCCO[C@H]1C(=O)O | 14.7% | 0.05% | -8.05% | 14.4% | 2.25% | -6.4%
COC1(C)O[C@@]2(C)c3ccccc3C(=O)[C@@]2(c2ccccc2)O1 (stereo partly specified) | -3.35% | -0.05% | 13.1% | -11.5% | 5.4% | 18.5%
COc1ccc(C2(C=O)CN(C)CN2)cc1 (stereo unspecified) | -7.2% | -3.95% | -14.7% | -21.2% | -13.8% | -7.2%
Cc1c(C)c(C)c(CN2CC(=O)c3ccccc3C2=O)c(C)c1C | 18% | 13.7% | 4% | 14.1% | 10.6% | 15.5%

Compound | growth inhibition [1] | growth inhibition [2] | growth inhibition [3] | growth inhibition [4] | growth inhibition [5] | growth inhibition [6]
CCc1cc(-c2cc(CC)on2)no1 | -3.3% | -14.9% | -12.4% | -1.15% | -19.2% | 1.4%
CCCC(=O)Oc1ccccc1C1CCCCC1 | 15.9% | 23.8% | 12.3% | 21.3% | 7.35% | 3.45%
O=C(/C=C/c1ccc(O)cc1)c1ccc2c(c1)OCO2 | 8.05% | 23.3% | 25.8% | -1.55% | 43% | 43.8%
CC(Cc1cccc2ccccc12)(C(=O)O)C(=O)O | 7.15% | -4.1% | 11.5% | -14.2% | -7.5% | 0.05%
NC(=O)CNCC1Cc2ccccc21 (stereo unspecified) | 21.8% | 6.85% | 0.1% | -16.4% | 4.6% | 7.45%
Cc1ccc(C)c2c(CC(=O)O)c[nH]c12 | -4.35% | -11.2% | -5.9% | -15.6% | 6.05% | -2.5%
COCC1CCCCC1O (stereo unspecified) | -9.95% | 7.15% | 3.05% | 26.8% | 18.1% | -2.35%
NC(=O)C(C1=CCCCC1)c1ccccc1 (stereo unspecified) | 3.25% | -1.3% | 2.1% | 3.15% | 1.95% | 0.9%
CCNN(CC)C(N)=O | 5.2% | -5% | 0.4% | 7.6% | -13.2% | -1.25%
CCCCn1cnc2ccc(N)cc2c1=O | -1.7% | 1.85% | 15.3% | -1.7% | 16.2% | 2%
N#Cc1c(N)c(C(=O)O)nn(-c2cccc(C(F)(F)F)c2)c1=O | -8.95% | 1.7% | 44% | 10.8% | -11.2% | -15.9%
COc1c(N)c(C)nc(Cl)c1C#N | -10.1% | 2.95% | -2.7% | -1.05% | -0.75% | 8.9%
Cc1cccc(NS(=O)(=O)c2ccc3c(c2)OCCOCCOCCOCCO3)c1 | 1.65% | -11.1% | 7.05% | -28% | -11.4% | -9.45%
CCOc1ccccc1C(=O)Nc1cc(Cl)ccc1Cl | 6.8% | -18.1% | -7.45% | -4.8% | -15.1% | 2.85%
O=C(Oc1ccccc1Cl)C1=C(C(=O)Oc2ccccc2Cl)CCC1 | 51.4% | -1.2% | 45.5% | -1.45% | 4.55% | 9.75%
Nc1cccc2c1C(=O)c1c(N)cccc1C2=O | 99.3% (active) | 99.4% (active) | 94.7% (active) | 98.7% (active) | 99.2% (active) | 99.1% (active)
COc1cc(C(C#N)NNC(=O)Cc2ccccc2)cc(OC)c1OC (stereo unspecified) | -18.9% | -54.1% | -53.9% | 18.5% | -45.8% | -49.8%
COC(=O)C1(Br)c2ccccc2-c2ccccc21 | -3.15% | 17.7% | 0.45% | -22.4% | 8.5% | -9.3%
Cc1ccc(C)c(N2C(=O)C(=O)C(c3nc4ccccc4o3)/C(=N/N)C2=O)c1 (stereo unspecified) | -18.8% | 34% | 14.2% | -17% | 5.25% | -17.8%
Cc1cc(C)c(OC(=O)c2ccc(C(=O)Oc3c(C)cc(C)cc3C)cc2)c(C)c1 | 13.8% | -1.65% | -4.85% | 0.25% | -1.6% | 14.9%
